PubChem BioAssay (Tox21)
Records with an inconclusive call do not appear. Entries that show only a call come without a potency. The source made the active and inactive calls. Unless noted, the call rests on the fitted dose curve; in most records, active means well fitted curve in the direction sought with a large enough effect in the repeat runs; inconclusive means weak or mixed curves; inactive means no such curve, though single readings can be large; an effect the other way counts as inactive or inconclusive.

What was measured:
[1] = qHTS assay to identify aromatase inhibitors - cell viability counter screen (AID 743084);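 further: cells stimulated with testosterone during compound exposure; nearly all actives have a fitted effect of over 55% in size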
[2] = molecular target: Aryl hydrocarbon receptor (Homo sapiens) (UniProt P35869); assay: qHTS assay to identify small molecule that activate the aryl hydrocarbon receptor (AhR) signaling pathway (AID 743085); further: nearly all actives have a fitted effect of over 15% in size; further: potency means the concentration at half of the fitted maximal effect;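 on activation: HG2L7.5c1 human HepG2 liver cells with stably integrated DRE-driven firefly reporter; series mostly up to about 70 µM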
Outline: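 Cell line HG2L7.5c1 (human hepatoma, 20× DRE-luc). Plated, 5 h 37C, compound/DMSO added, 24 h 37C. CellTiter-Fluor 30 min 37C → fluorescence; then ONE-Glo 30 min RT → luminescence.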

[3] = qHTS assay to identify small molecule that activate the aryl hydrocarbon receptor (AhR) signaling pathway - cell viability counter screen (AID 743086);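 further: HepG2 liver cells carrying the AhR DRE luciferase reporter; series mostly up to about 70 µM; nearly all actives have a fitted effect of over 45% in size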
Outline: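 HepG2-AhR-luc (HG2L7.5c1) cells, 4000/well, were preincubated 5 h at 37C, exposed to compound in qHTS format for 24 hr at 37C, then given CellTiter-Fluor for 30 min; viability was read as fluorescence in the reporter wells.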

[4] = molecular target: Peroxisome proliferator-activated receptor gamma (Homo sapiens) (UniProt P37231); assay: qHTS assay to identify small molecule agonists of the peroxisome proliferator-activated receptor gamma (PPARg) signaling pathway (AID 743094; active means well fitted activation curve with a large enough effect in the signal ratio in the repeat runs, not every such curve was filed as active; the % refers to the signal ratio)
Outline: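 Stably transfected HEK293H cells (GeneBLAzer PPARg UAS-bla) were incubated with test substances for 17 h at 37C after a 5 h pre-incubation; beta-lactamase activity was then detected by FRET substrate fluorescence.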

[5] = qHTS assay to identify small molecule antagonists of the peroxisome proliferator-activated receptor gamma (PPARg) signaling pathway - cell viability counter screen (AID 743194); further: nearly all actives have a fitted effect of over 55% in size
Outline: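 PPARg-UAS-bla HEK293H cells were plated, rested 5 h at 37 C, then treated with compounds plus rosiglitazone (50 nM final) for 17 h at 37 C; viability was then read by CellTiter-Glo luminescence after 30 min at room temperature.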

[6] = qHTS assay for small molecule agonists of the antioxidant response element (ARE) signaling pathway (AID 743202; active means well fitted activation curve with a large enough effect in the signal ratio in the repeat runs, not every such curve was filed as active; the % refers to the signal ratio; further: potency means the concentration at half of the fitted maximal effect)
Outline: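 Compounds delivered in DMSO to ARE-bla HepG2 cells (2,000 cells/well, pre-incubated 5 h) and left 16 h at 37 C. LiveBLAzer B/G FRET substrate then added for 2 h at RT before fluorescence reading.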

[7] = qHTS assay for small molecule agonists of the antioxidant response element (ARE) signaling pathway - cell viability counter screen (AID 743203; calls by dose curve; further: nearly all actives have a fitted effect of over 55% in size)
Outline: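 Cells (ARE-bla HepG2, 2,000/well) receive DMSO-dissolved compounds after a 5 hrs rest. Plates incubate 16 hrs at 37C/5% CO2. CellTiter-Glo luminescence is then recorded after 30 min at room temperature.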

[8] = qHTS assay for small molecule activators of the heat shock response signaling pathway - cell viability counter screen (AID 743209); further: nearly all actives have a fitted effect of over 50% in size
Outline: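 Quantitative HTS format, Tox21 10K library. HeLa cells carrying an HSE-driven beta-lactamase reporter were treated 5 h at 37 C, then assessed for viability by CellTiter-Glo luminescence.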

[9] = qHTS assay for small molecule activators of the heat shock response signaling pathway (AID 743210; active means well fitted activation curve with a large enough effect in the signal ratio in the repeat runs, with a control signal flat, not every such curve was filed as active; the % refers to the signal ratio;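 further: HeLa cells with beta-lactamase reporter driven by heat shock elements; series mostly up to about 63 µM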)
Outline: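 Reporter gene assay: HeLa cells stably bearing an HSE-bla construct, compound treatment 5 h at 37 C, LiveBLAzer substrate 2.5 h at RT, fluorescence intensity.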

[10] = qHTS assay to identify small molecule agonists of the peroxisome proliferator-activated receptor delta (PPARd) signaling pathway - cell viability counter screen (AID 743211); further: nearly all actives have a fitted effect of over 55% in size
Outline: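 HEK293H PPARd-bla, 3000 cells/well; 5 h preincubation 37C/5% CO2; cpd in DMSO, 17 h 37C; B/G FRET substrate 2 h RT; CellTiter-Glo 30 min RT, luminescence.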

[11] = molecular target: Peroxisome proliferator-activated receptor delta (Homo sapiens) (UniProt Q03181); assay: qHTS assay to identify small molecule agonists of the peroxisome proliferator-activated receptor delta (PPARd) signaling pathway (AID 743212; calls by dose curve)
Outline: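 A PPARd-bla HEK293H line with beta-lactamase under an Upstream Activator Sequence is treated with compounds at 37 C. Substrate loading for 2 h at room temperature precedes the fluorescence measurement.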

[12] = qHTS assay to identify small molecule antagonists of the peroxisome proliferator-activated receptor delta (PPARd) signaling pathway - cell viability counter screen (AID 743213); further: nearly all actives have a fitted effect of over 50% in size
Outline: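 HEK293H cells with the PPARd UAS-bla reporter, co-treated 17 h at 37 C with compounds and L165041 (300 nM final), were lysed with CellTiter-Glo. Luminescence indicated viable cell content.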

[13] = molecular target: Peroxisome proliferator-activated receptor delta (Homo sapiens) (UniProt Q03181); assay: qHTS assay to identify small molecule antagonists of the peroxisome proliferator-activated receptor delta (PPARd) signaling pathway (AID 743215; active means well fitted inhibition curve with a large enough effect in the signal ratio in the repeat runs, not every such curve was filed as active; the % refers to the signal ratio;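 further: cells stimulated with agonist L165041 at 300 nM final during compound exposure; series mostly up to about 62 µM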)
Outline: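 Antagonist-mode beta-lactamase reporter screen: HEK293H cells with UAS-bla under PPARd control, stimulated by 300 nM L165041 (final) alongside test compound for 17 h at 37 C, then FRET fluorescence after 2 h substrate incubation.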

[14] = qHTS assay to identify small molecule agonists of the farnesoid-X-receptor (FXR) signaling pathway - cell viability counter screen (AID 743218); further: nearly all actives have a fitted effect of over 45% in size
Outline: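 In GeneBLAzer FXR-UAS-bla HEK 293T cells, compounds act for 16 h at 37 C. Cell viability is then scored in the reporter wells by CellTiter-Glo, 30 min at RT, luminescence.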

[15] = molecular target: Vitamin D3 receptor (Homo sapiens) (UniProt P11473); assay: qHTS assay to identify small molecule agonists of the vitamin D receptor (VDR) signaling pathway (AID 743222; calls by dose curve)
Outline: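 Agonist activity measured in VDR-bla reporter cells. Exposure 16 h, 37C, 5% CO2; detection by B/G FRET substrate, 2 h RT.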

[16] = qHTS assay to identify small molecule antagonists of the farnesoid-X-receptor (FXR) signaling pathway - cell viability counter screen (AID 743221; active means well fitted cell-killing curve with a large enough effect in the repeat runs, not every such curve was filed as active; further: nearly all actives have a fitted effect of over 50% in size)
Outline: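 Luminescence from CellTiter-Glo measures cytotoxicity in GeneBLAzer FXR-UAS-bla HEK 293T cells. Cells were exposed to compounds with 50 uM chenodeoxycholic acid (final) for 16 h at 37 C, in wells also used for the reporter readout.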

[17] = molecular target: Vitamin D3 receptor (Homo sapiens) (UniProt P11473); assay: qHTS assay to identify small molecule antagonists of the vitamin D receptor (VDR) signaling pathway (AID 743223; active means well fitted inhibition curve with a large enough effect in the signal ratio in the repeat runs, not every such curve was filed as active; the % refers to the signal ratio)
Outline: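 Antagonist mode uses 1alpha,25-dihydroxyvitamin D3 at 3 nM final as stimulus. VDR-bla cells receive compounds in DMSO, incubate 16 h at 37C, then a beta-lactamase FRET substrate for 2 h at room temperature before fluorescence measurement.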

[18] = molecular target: Peroxisome proliferator-activated receptor gamma (Homo sapiens) (UniProt P37231); assay: qHTS assay to identify small molecule antagonists of the peroxisome proliferator-activated receptor gamma (PPARg) signaling pathway (AID 743191; calls by dose curve; further: series mostly up to about 63 µM; nearly all actives have a fitted effect of over 30% in size)
Outline: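 GeneBLAzer PPARg UAS-bla HEK293H cells carrying a UAS-driven beta-lactamase reporter were plated at 3000 cells/well, preincubated 5 h at 37C, then given compound for 17 h at 37C; LiveBLAzer B/G FRET substrate was read after 1 h at room temperature.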

[19] = molecular target: Bile acid receptor (Homo sapiens) (UniProt Q96RI1); assay: qHTS assay to identify small molecule antagonists of the farnesoid-X-receptor (FXR) signaling pathway (AID 743217; active means well fitted inhibition curve with a large enough effect in the signal ratio in the repeat runs, not every such curve was filed as active; the % refers to the signal ratio)
Outline: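 Beta-lactamase reporter under UAS control in HEK 293T cells; compound exposure 16 h at 37 °C in the presence of chenodeoxycholic acid (50 uM final); signal from B/G FRET substrate after 2 h at room temperature.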

[20] = molecular target: Bile acid receptor (Homo sapiens) (UniProt Q96RI1); assay: qHTS assay to identify small molecule agonists of the farnesoid-X-receptor (FXR) signaling pathway (AID 743220; active means well fitted activation curve with a large enough effect in the signal ratio in the repeat runs, not every such curve was filed as active; the % refers to the signal ratio)
Outline: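 Beta-lactamase reporter under UAS control in GeneBLAzer FXR HEK 293T cells (5000/well) measured with LiveBLAzer FRET substrate after 2 h at room temperature. Compound exposure lasted 16 h at 37C.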

Chain of Vitamin D3 receptor (Homo sapiens) (P11473 whole entry, looked up): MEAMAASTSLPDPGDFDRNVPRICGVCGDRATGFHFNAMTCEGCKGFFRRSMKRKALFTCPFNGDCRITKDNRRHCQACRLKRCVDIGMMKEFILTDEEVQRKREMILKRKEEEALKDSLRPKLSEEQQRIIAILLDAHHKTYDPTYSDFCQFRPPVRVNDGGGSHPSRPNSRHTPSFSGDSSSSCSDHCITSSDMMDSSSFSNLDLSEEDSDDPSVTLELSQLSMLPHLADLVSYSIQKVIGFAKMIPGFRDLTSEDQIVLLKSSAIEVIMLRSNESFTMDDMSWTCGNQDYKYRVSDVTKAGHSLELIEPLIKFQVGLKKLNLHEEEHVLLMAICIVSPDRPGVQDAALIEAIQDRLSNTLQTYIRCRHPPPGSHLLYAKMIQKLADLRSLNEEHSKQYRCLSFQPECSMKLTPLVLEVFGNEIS
Chain of Peroxisome proliferator-activated receptor gamma (Homo sapiens) (P37231 whole entry, looked up): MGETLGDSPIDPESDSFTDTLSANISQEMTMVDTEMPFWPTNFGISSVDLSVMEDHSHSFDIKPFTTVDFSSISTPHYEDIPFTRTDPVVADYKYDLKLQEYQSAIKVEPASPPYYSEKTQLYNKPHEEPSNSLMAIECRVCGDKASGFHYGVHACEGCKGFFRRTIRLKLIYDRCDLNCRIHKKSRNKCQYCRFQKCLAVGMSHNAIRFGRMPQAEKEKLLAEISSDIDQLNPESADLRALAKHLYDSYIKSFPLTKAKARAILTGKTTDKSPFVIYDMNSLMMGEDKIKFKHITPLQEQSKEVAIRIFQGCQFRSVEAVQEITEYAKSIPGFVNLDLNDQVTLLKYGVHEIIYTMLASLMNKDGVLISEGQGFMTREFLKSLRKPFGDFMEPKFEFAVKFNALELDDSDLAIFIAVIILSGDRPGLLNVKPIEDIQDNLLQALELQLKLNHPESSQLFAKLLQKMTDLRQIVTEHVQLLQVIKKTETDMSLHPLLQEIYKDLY
Chain of Aryl hydrocarbon receptor (Homo sapiens) (P35869 whole entry, looked up): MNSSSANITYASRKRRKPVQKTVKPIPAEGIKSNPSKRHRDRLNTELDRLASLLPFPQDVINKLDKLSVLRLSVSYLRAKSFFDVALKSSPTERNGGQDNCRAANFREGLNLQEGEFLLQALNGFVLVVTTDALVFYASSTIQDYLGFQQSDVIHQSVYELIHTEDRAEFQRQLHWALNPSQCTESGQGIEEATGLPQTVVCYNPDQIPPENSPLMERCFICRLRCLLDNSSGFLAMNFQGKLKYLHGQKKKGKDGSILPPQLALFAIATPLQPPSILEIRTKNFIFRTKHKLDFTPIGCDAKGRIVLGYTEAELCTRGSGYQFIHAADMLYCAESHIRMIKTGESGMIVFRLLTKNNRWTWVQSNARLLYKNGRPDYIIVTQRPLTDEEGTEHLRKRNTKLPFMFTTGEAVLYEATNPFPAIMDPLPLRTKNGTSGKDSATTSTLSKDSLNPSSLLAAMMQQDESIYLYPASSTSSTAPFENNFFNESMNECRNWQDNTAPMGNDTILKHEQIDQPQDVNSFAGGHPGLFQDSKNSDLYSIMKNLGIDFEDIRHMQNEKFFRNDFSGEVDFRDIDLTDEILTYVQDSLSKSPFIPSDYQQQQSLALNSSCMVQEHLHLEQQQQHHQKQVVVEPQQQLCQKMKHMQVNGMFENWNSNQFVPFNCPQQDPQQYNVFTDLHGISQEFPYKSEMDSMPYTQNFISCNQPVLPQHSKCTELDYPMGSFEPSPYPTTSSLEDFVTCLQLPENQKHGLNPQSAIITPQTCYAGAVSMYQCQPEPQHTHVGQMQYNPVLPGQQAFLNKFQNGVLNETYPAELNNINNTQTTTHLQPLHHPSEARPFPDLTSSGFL
Chain of Peroxisome proliferator-activated receptor delta (Homo sapiens) (Q03181 whole entry, looked up): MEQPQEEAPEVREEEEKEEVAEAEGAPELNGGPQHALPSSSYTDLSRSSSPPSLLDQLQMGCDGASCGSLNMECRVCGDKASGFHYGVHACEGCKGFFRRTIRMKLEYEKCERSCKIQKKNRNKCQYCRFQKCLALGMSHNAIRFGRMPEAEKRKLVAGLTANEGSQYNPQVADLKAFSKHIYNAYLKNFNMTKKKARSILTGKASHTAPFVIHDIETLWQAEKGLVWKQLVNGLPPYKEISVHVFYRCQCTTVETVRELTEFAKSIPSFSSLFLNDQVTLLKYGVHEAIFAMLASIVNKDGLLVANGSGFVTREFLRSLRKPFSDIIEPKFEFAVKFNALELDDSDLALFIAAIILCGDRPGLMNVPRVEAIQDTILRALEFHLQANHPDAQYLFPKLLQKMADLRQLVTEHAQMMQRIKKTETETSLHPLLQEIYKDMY
Chain of Bile acid receptor (Homo sapiens) (Q96RI1 whole entry, looked up): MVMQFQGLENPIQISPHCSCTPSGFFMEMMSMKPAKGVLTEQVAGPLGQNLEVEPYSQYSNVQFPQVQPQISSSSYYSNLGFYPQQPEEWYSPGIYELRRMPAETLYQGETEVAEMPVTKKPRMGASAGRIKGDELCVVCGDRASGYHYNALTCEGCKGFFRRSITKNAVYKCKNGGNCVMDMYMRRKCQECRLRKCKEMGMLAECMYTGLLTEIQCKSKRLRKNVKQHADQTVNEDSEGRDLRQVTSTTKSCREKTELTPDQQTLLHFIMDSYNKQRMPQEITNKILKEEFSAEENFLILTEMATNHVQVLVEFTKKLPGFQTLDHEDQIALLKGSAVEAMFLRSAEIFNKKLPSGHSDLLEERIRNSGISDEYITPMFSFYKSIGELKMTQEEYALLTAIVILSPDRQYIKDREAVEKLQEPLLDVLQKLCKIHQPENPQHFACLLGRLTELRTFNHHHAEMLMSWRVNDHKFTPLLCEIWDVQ

SMILES	Potency [1]	Potency [2]	Potency [3]	outcome [4]	Potency [5]	Potency [6]	outcome [7]	outcome [8]	outcome [9]	Potency [10]	outcome [11]	Potency [12]	outcome [13]	outcome [14]	outcome [15]	Potency [16]	outcome [17]	outcome [18]	outcome [19]	outcome [20]
CCOC(=O)Nc1ccc2c(c1)N(C(=O)CCN1CCOCC1)c1ccccc1S2	inactive	inactive	inactive	inactive	inactive	11.9 µM (active)	inactive	inactive	inactive	inactive	inactive	inactive	inactive	inactive	inactive					
COc1cc(C(=O)N2CCOCC2)cc(OC)c1OC	inactive	inactive	inactive	inactive	inactive	inactive	inactive	inactive	inactive	inactive		inactive		inactive	inactive	inactive	inactive			
Fc1ccccc1-c1ccccc1	inactive	inactive	inactive	inactive	inactive		inactive	inactive	inactive	inactive	inactive	inactive	inactive	inactive	inactive	inactive	inactive			
CC(C)(O)C(=O)c1ccc(OCCO)cc1	inactive	inactive	inactive	inactive		inactive	inactive	inactive	inactive	inactive	inactive	inactive				inactive		inactive		
C=CCOc1nc(OCC=C)nc(OCC=C)n1	inactive	54.5 µM (active)	inactive	inactive			inactive	inactive	inactive	inactive	inactive		inactive	inactive	inactive	inactive		inactive		
CCC(=O)c1cccc(Cl)c1	inactive	inactive	inactive	inactive		inactive	inactive	inactive	inactive	inactive	inactive	inactive	inactive	inactive	inactive	inactive	inactive	inactive		
Nc1nc(F)nc2c1ncn2[C@@H]1O[C@H](CO)[C@@H](O)[C@@H]1O	inactive	inactive	inactive	inactive	inactive		inactive	inactive	inactive	inactive	inactive	inactive	inactive	inactive		inactive				
CC(C)c1cccc(O)c1	inactive	inactive	inactive	inactive	inactive		inactive	inactive	inactive	inactive	inactive	inactive	inactive	inactive	inactive		inactive			
Cn1cnc2c(=O)[nH]c(N)nc21	inactive	inactive	inactive	inactive	inactive	inactive	inactive	inactive	inactive	inactive	inactive	inactive	inactive	inactive	inactive	inactive	inactive			
O=C1C(CCS(=O)c2ccccc2)C(=O)N(c2ccccc2)N1c1ccccc1 (configuration not stated)	inactive	inactive	inactive	inactive	inactive	inactive	inactive	inactive	inactive		inactive	inactive	inactive	inactive		inactive				
NS(=O)(=O)c1cc2c(cc1Cl)NC(CSCc1ccccc1)=NS2(=O)=O	inactive	inactive	inactive	inactive	inactive		inactive	inactive	inactive	inactive	inactive	inactive	inactive	inactive	inactive	inactive	inactive		inactive	
Oc1cc(O)c2c(c1)O[C@H](c1ccc(O)c(O)c1)[C@H](O)C2	inactive	inactive	inactive	inactive			inactive	inactive	inactive	inactive	inactive	inactive	inactive	inactive	inactive		inactive	inactive		
CO[Si](OC)(OC)OC	inactive	inactive	inactive	inactive	inactive	inactive	inactive	inactive	inactive	inactive	inactive	inactive	inactive	inactive	inactive	inactive	inactive			
CCCCc1ccc(N)cc1	inactive	inactive	inactive	inactive		inactive	inactive	inactive	inactive	inactive		inactive		inactive	inactive		inactive	inactive		
O=C(O)/C=C/c1ccc(/C=C/C(=O)O)cc1	inactive	inactive	inactive	inactive			inactive	inactive	inactive	inactive	inactive	inactive	inactive			inactive		inactive		
NS(=O)(=O)c1cc(C2(O)NC(=O)c3ccccc32)ccc1Cl (configuration not stated)	inactive	inactive	inactive	inactive	inactive	inactive	inactive	inactive	inactive	inactive	inactive	inactive	inactive		inactive	inactive	inactive		inactive	inactive
CC(C)COC(=O)C(C)C	inactive	inactive	inactive	inactive	inactive	inactive	inactive	inactive	inactive	inactive	inactive	inactive	inactive	inactive	inactive	inactive	inactive		inactive	inactive
CO[Si](CCCNCCC[Si](OC)(OC)OC)(OC)OC	inactive	inactive	inactive	inactive	inactive	inactive	inactive	inactive	inactive	inactive		inactive		inactive	inactive	inactive	inactive			inactive
c1cc(CN2CCCCC2)cc(OCCCNc2nc3ccccc3s2)c1	inactive	26.6 µM (active)		inactive		inactive	inactive	inactive	inactive				inactive	inactive	inactive	inactive				
CCCC(C)CO (configuration not stated)	inactive	inactive	inactive	inactive	inactive		inactive		inactive	inactive	inactive	inactive	inactive	inactive		inactive			inactive	inactive
CCO[Si](C)(OCC)OCC	inactive	inactive	inactive		inactive	inactive	inactive	inactive	inactive	inactive	inactive		inactive		inactive	inactive	inactive			
[O-][N+](=Nc1ccccc1)c1ccccc1	inactive	30.6 µM (active)	inactive	inactive	inactive		inactive	inactive	inactive	inactive	inactive	inactive		inactive		inactive				
O=C(O)c1ccccc1-c1ccc(C(F)(F)F)cc1	inactive	inactive	inactive		inactive	inactive	inactive	inactive	inactive	inactive	inactive	inactive	inactive	inactive	inactive	inactive			inactive	inactive
C(=C(c1ccccc1)c1ccccc1)c1ccccc1	inactive	inactive	inactive	inactive	inactive		inactive	inactive	inactive		inactive	inactive	inactive	inactive	inactive	inactive	inactive		inactive	inactive
CC(C)=CC(=O)O	inactive		inactive	inactive	inactive	inactive	inactive	inactive	inactive	inactive	inactive	inactive	inactive	inactive		inactive	inactive	inactive		
